Screening data: PubChem, several laboratories
The list is not random: actives were taken first. Their share in the collection is about 4.3%.
HSF1 activator: increases HSF-1 driven luciferase reporter signal; AID 504408; 300,000 tested, 1.7% active; activation, % at 9 µM; NIH3T3-HGL HSF-1 luciferase reporter, MG132, 8 h; 100% = twice DMSO control signal;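 active = mean replicate activation of at least 50% with a set share of replicates each reaching 50%; inconclusive = only one of those two conditions met; inactive = mean below 50% and too few replicates reaching it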;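 also: 0% = median of the neutral control wells and 100% = twice that signal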
MITF act: activators of MITF-driven TRPM1 promoter activity in SK-MEL-5 cells; activation, % at 12.5 µM; SK-MEL-5 TRPM1-promoter luciferase, 24 h; % of positive control, neutral wells = 0; 300,000 tested, 0.75% active; AID 588334;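 active = mean activation of at least 80% with every replicate also reaching 80%; inconclusive = mean reaches 80% but some replicate falls short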;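 also: 0% = neutral control wells and 100% = parthenolide positive control wells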
Wnt act: activates Wnt/beta-catenin signaling in a reporter cell assay. activation, % at 9.35 µM. activator, plate reader. 300,000 tested, 1.2% active; in the data active = activation above about 30%, passing the limit was not always enough; inconclusive = no clear call, values can overlap the other calls;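 also: 0% = neutral control wells and 100% = positive control wells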
HSF1 inhib: HSF1 inhibition; NIH3T3-HGL HSE-luciferase, MG132-induced, luminescence 8 h; active compounds read low; activity change, negative = inhibition, % at 7.5 µM (by protocol); 300,000 tested, 0.77% active; AID 2098;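 active = more than half of replicate wells show activity change below -50%, luminescence cut by over half; inconclusive = some wells, but at most half, below -50%; inactive = no replicate well below -50%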;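 also: luciferase reports HSF-1 transcriptional activity via heat shock element; 0% = median of DMSO wells and -100% = zero luminescence signal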
SMARCA2 act: increases SMARCA2 function in MMTV reporter cells. MG213 cells, MMTV-luciferase reporter, dexamethasone, overnight. activation, % at 9.1 µM. 370,000 tested, 1% active; in the data active = activation above about 7.8%;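 also: 0% = vehicle wells and 100% = reference activator wells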
esBAF inh: SWI/SNF esBAF complex inhibition | mouse ES cells, Bmi1-luciferase knock-in reporter, 24 h; 100% = twice the neutral-well signal | 350,000 tested, 2% active | reporter increase, % at 12.5 µM | AID 602393; in the data active = activation above about 40%; inconclusive = no clear call, values can overlap the other calls;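 also: 0% = median of the plate's neutral control wells and 100% = double that signal; a rise in the Bmi1 reporter signal indicates esBAF inhibition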
Numbers without * were called inactive; ? = inconclusive; . = no result shown.

SMILES	HSF1 activator	MITF act	Wnt act	HSF1 inhib	SMARCA2 act	esBAF inh
O=S(=O)(Cc1ccccc1)NCC[C@H]1CC[C@H](NS(=O)(=O)c2ccccc2)[C@@H](CO)O1	.	.	.	.	.	2.2
O=C1C(C=NCCCn2ccnc2)=C(O)c2ccccc21	0.5	-5.2	-2.8	-8.6	-3.1	52.9*
O=C(O)c1ccc(N/N=C/C(Br)=C/c2ccccc2)cc1	29.9	60.4	27.0	11.2	-0.4	74.3*
C[C@H]1CN([C@@H](C)CO)S(=O)(=O)c2ccc(/C=C/c3ccccc3)cc2O[C@H]1CN(C)C(=O)NC1CCCC1	.	.	.	.	.	5.8
Cc1cccc2[nH]c(-c3ccc(NC(=O)c4ccco4)cc3)nc12	?	48.9	.	17.4	7.2	83.7*
Cc1ccc(-c2cnc3c(Cl)c(C)nn3c2)cc1	21.3	-3.3	3.5	-2.1	2.1	-28.1
C[C@H](CO)N1C[C@H](C)[C@@H](CN(C)C)Oc2ccc(NC(=O)C3CC3)cc2C1=O	.	.	.	.	.	-7.8
O=C(Nc1ccc(Cl)cc1)c1csc(COCCO)n1	.	.	13.2	.	4.6	53.0*
C[C@H](CO)N1C[C@H](C)[C@H](CN(C)S(=O)(=O)c2ccccc2)Oc2c(NC(=O)Nc3ccc(C(F)(F)F)cc3)cccc2C1=O	.	.	.	.	.	1.8
CN1C(=O)c2cc(NC(=O)c3cccc(F)c3)ccc2OC[C@H]2O[C@@H](CC(=O)Nc3ccccc3)CC[C@H]21	.	.	.	.	.	1.9
COc1cc(Cl)ccc1OCc1cc(C(=O)NCc2cc(C(C)C)no2)no1	29.4	60.2	51.3*	4.1	6.9	79.1*
O=C(Nc1ccccn1)c1cc2ccccc2o1	-20.8	-62.2	.	-19.3	-3.0	-67.2
CS(=O)(=O)N1C[C@@H](O)COC[C@H]2O[C@@H](CC(=O)NCc3ccccc3)CC[C@@H]21	.	.	.	.	.	-0.4
Cc1ccc2cc(N)ccc2n1	.	1.2	-0.9	.	0.7	.
COC(=O)c1[nH]c2cc(C)ccc2c1NC(=O)CN1CCCc2ccccc21	41.3	8.6	.	10.4	2.7	19.8
Cc1ccc(OCc2ccccc2C)c([N+](=O)[O-])n1	0.2	27.3	1.5	-4.1	1.5	10.9
CCc1cc(C(c2ccc(F)cc2)N2CCOCC2)c(NC(=O)c2ccccc2)s1 (stereo not given)	63.1*	13.0	.	34.8	-2.4	1.6
Cc1nc([N+](=O)[O-])cn1CC(O)c1ccccc1 (stereo not given)	-9.5	.	-1.5	-1.3	1.5	.
O=C([C@@H]1[C@@H](CO)[C@@H]2Cn3c(ccc(C4=CCCC4)c3=O)[C@H]1N2)N1CCCCC1	.	.	.	.	.	0.2
CC(OC(=O)c1ccc(Br)o1)C(=O)Nc1ccc2c(c1)OCCO2 (stereo not given)	.	-0.3	5.1	.	-4.1	2.8
CO[C@@H]1CN(C)C(=O)c2cc(NS(=O)(=O)c3cn(C)cn3)ccc2OC[C@H](C)N(C)C[C@H]1C	.	.	.	.	.	2.0
Fc1ccc2cnc(C3=CCCCC3)cc2c1	.	103.4*	33.3*	.	3.1	?
CCOC(=O)c1ccc(-c2nnc(-c3ccc(Cl)cc3Cl)o2)cc1	6.1	87.4*	.	8.5	-0.2	44.6*
O=C(Cn1nc(-c2ccccc2)c2ccccc2c1=O)Nc1ccccn1	14.1	37.0	.	6.3	1.8	47.8*
COc1cc(C2NC(=S)NC(C)=C2C(=O)Nc2ccc(C)cc2)ccc1O (stereo not given)	83.7*	29.6	16.0	43.1	7.1	?
SMILES	HSF1 activator	MITF act	Wnt act	HSF1 inhib	SMARCA2 act	esBAF inh
CC(=O)Nc1ccc(OCc2cccc([N+](=O)[O-])c2)cc1	28.6	6.2	59.2*	3.2	2.4	.
Cc1ccc(OCC(=O)c2ccc3c(c2)CCCC3)cc1C	8.2	96.6*	6.4	-4.4	-2.7	18.2
Cc1cc(N2CCN(C)CC2)nc2ccc(NC(=S)NCCN3CCc4ccccc4C3)cc12	35.5	-77.3	-1.8	17.7	7.9*	-9.8
CO[C@H]1CN(C)C(=O)c2ccc(NC(=O)C3CCCC3)cc2OC[C@@H](C)N(C(=O)CC2CC2)C[C@@H]1C	.	.	.	.	.	-1.8
C[C@H](CO)N1C[C@H](C)[C@@H](CN(C)C(=O)c2cccc(F)c2)Oc2cc(-c3ccncc3)ccc2S1(=O)=O	.	.	.	.	.	-7.9
O=C(c1ccco1)N1CCC(c2ccccc2)C1 (stereo not given)	16.8	?	.	2.0	1.6	53.8*
O=C1N=C(N2CCOCC2)S/C1=C1\C(=O)N(Cc2ccccc2)c2ccccc21	31.1	74.3	5.6	22.0	0.8	52.2*
COc1ccc(N2CCN(c3ccc(NC(=O)/C=C\C(=O)O)cc3)CC2)cc1	11.2	-5.2	45.2*	0.1	-1.3	-4.6
O=C(O)c1ccc(N=c2oc3cc(O)ccc3cc2C(=O)NCc2ccccc2)cc1	2.0	37.2	4.7	4.0	3.6	.
Cc1ccc(C(=O)N2CCCC2)cc1S(=O)(=O)N1CCOCC1	-5.1	3.7	-1.3	-7.1	-1.3	.
O=C(O)/C=C/C(=O)Nc1ccc(Cl)cc1C(=O)c1ccccc1	-2.1	.	1.5	-2.5	3.6	.
N#CC(=C1CCCC1)c1nc(-c2cc3ccccc3oc2=O)cs1	72.4*	87.8*	19.4	51.7	3.8	107.8*
CCn1c(SC)nnc1C1CCCN(CC(=O)Nc2ccccc2N2CCOCC2)C1 (stereo not given)	67.0*	-1.9	-1.5	14.5	1.4	.
CCCN(CCC)c1nc2ccccc2nc1C(C#N)C(=O)OCCOC (stereo not given)	11.4	90.9*	.	0.6	-0.1	-6.6
N=c1c2c3c(sc2nc2n1CCCCC2)CCCCC3	.	69.6	.	.	3.4	48.3*
O=C(Nc1cccnc1)c1ccc(F)cc1	-5.9	19.3	-1.4	-1.3	-4.8	1.8
CCN(CC)c1ccc(C(=O)OCC(=O)Nc2ncccn2)cc1	.	10.6	-3.3	.	-0.5	0.8
CN(C)c1ccc(C(=O)OCc2ccccc2)cc1	38.7	60.4	.	42.0	-0.6	49.6*
Cc1csc(NC(=O)c2cc3c(s2)CCC3)n1	54.0*	16.2	.	12.9	2.7	14.7
O=C(c1cc(-c2ccccc2Cl)nc2ccccc12)N1CCC1	3.4	6.6	0.1	-0.7	-1.7	.
CC(=O)c1ccccc1NC(=O)c1ccc(N2CCCC2=O)cc1	11.3	60.0	19.5	9.1	5.2	?
O=[N+]([O-])c1ccc(O)c2ncccc12	-61.4	-45.3	-3.2	-54.8*	-8.9	19.1
O=C(Nc1ccc(C(=O)O)cc1)Nc1ccc([N+](=O)[O-])cc1	-12.9	-16.7	2.3	-3.1	2.2	-9.3
COc1cccc(C(=O)NCC(=O)N/N=C/c2ccc(OC(=O)c3cccs3)c(OC)c2)c1	10.1	-16.4	-4.2	6.3	-2.8	.
COc1cc2sc(NC(=O)c3ccco3)nc2cc1Cl	25.7	63.0	?	12.0	0.9	51.6*
CC(C)(C)NC(=O)c1ccc2c(c1)N(CC(=O)N1CCCC1)C(=O)C(C)(C)O2	-9.2	.	-0.4	-1.1	0.2	-1.2
